The source of these data is PubChem BioAssay (NCI).

About 83,000 compounds went through this panel and 20% of them were active in at least one assay; those are over-represented in the sample as a whole.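 Note: values are percent growth. 100 is the growth of untreated cells, values between 100 and 0 indicate rising inhibition; between -100 and 0 indicates cell death.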 The source made the active and inactive calls. Rule for the calls: active = growth percent below 10; inactive = the rest.

This test deals with SNB-75 CNS. The experiment in a line: NCI-60 one-dose screen, 48 h (100 = growth as untreated, 0 = no growth, -100 = all killed). To be noted: 10 µM unless noted.
With `Cn1/c(=N\N=C\c2ccccc2OCCO)sc2ccccc21`, the growth was 115% (inactive). With `C=C1C(=O)C2CCC1C2` (stereo unspecified), the growth was 103% (inactive). As to `CC(C)C(C)(C)C(=O)C(C)(C)C(C)(C)C`, the growth is 109% (inactive). As to `Cc1ccc(OC(=O)c2ccccc2)cc1`, the growth is 108% (inactive). With `C[n+]1cc2cc3c(cc2c2ccccc21)OCO3`, the growth was 22.5% (inactive). In the case of `Cc1ccc(Cc2ccc(C)cc2)cc1` it was 101% (inactive).

As to `NCCCN1CCCC1=O`, the growth is 116% (inactive). In the case of `CCCCCCCCCCCCCCCCCCSC(=N)N` it was 88.6% (inactive). In the case of `C=C1C(=O)C2CCN1CC2` it was 89.2% (inactive); in that of `Cc1ccc[n+](CCC(N)=O)c1`, 87% (inactive). In the case of `N#CC1(O)CCCCC1` it was 49.2% (inactive); in that of `CCOC(=O)CO`, 94.1% (inactive). Regarding `CCOC(=O)N[C@H]1CCc2cc(OC)c(OC)c(OC)c2-c2ccc(SC)c(=O)cc21`, the growth was 44.3% (inactive).

As to `O=C1C=Cc2ccccc2/C1=C/c1[nH]c(=O)[nH]c1O`, the growth was 31.9% (inactive). Next, `CCN(CC)CCCC(C)NC(=S)N/N=C(\C)c1ccccn1` (stereo unspecified): 61.9% (inactive); `Cn1c(=O)c2[nH]c(CC(=O)O)nc2n(C)c1=O`: 98.1% (inactive). Next, `Cc1ccc(/C=N/NC(N)=S)s1`: 91.2% (inactive); `CCNC(=O)Oc1ccc[nH]c1=O`: 85.3% (inactive); `Cc1cccc(C)c1NC(=S)/N=C\c1c(O)[nH]c(=O)[nH]c1=O`: 85.1% (inactive). As for `Cc1ccc(C)c(CCO)c1`, the growth is 95.7% (inactive). In the case of `O=C(OCC1CCCO1)c1ccc([N+](=O)[O-])cc1` (stereo unspecified) it was 85.8% (inactive).
